Test [1] addresses Serine/threonine-protein kinase MRCK beta (Homo sapiens) (UniProt Q9Y5S2). To be noted: at 1 µM.
The target is the same in test [2]. As to conditions: at 10 µM.
Test [3] addresses Ribosomal protein S6 kinase alpha-5 (Homo sapiens) (UniProt O75582). As to conditions: at 1 µM.
The target is the same in test [4]. As to conditions: at 10 µM.
In test [5] the target is Ribosomal protein S6 kinase alpha-4 (Homo sapiens) (UniProt O75676). As to conditions: at 1 µM.
Test [6] shares this target. To be noted: at 10 µM.
Test [7] addresses SRSF protein kinase 3 (Homo sapiens) (UniProt Q9UPE1). As to conditions: at 1 µM.
For test [8] the target is unchanged. As to conditions: at 10 µM.
For test [9], the target named is T1, Serine/threonine-protein kinase 4 (Homo sapiens) (UniProt Q13043).
T1 sequence (whole entry): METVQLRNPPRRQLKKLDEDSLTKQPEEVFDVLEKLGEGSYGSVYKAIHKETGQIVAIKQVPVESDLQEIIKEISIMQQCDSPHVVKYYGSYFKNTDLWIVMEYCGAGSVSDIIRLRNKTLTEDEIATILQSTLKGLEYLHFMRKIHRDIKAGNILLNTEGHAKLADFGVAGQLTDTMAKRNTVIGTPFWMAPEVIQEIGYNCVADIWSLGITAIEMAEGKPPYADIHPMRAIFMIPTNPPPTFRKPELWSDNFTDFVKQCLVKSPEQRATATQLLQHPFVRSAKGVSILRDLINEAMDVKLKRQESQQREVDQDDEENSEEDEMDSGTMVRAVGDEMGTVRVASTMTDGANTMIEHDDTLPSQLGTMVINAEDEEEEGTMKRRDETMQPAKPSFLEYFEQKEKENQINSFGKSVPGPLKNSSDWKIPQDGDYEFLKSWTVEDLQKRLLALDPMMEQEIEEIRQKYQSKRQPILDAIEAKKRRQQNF
As to conditions: at 1 µM.

Test [10] addresses T1, Serine/threonine-protein kinase 4 (Homo sapiens). As to conditions: at 10 µM.
Test [11] deals with T2, Serine/threonine-protein kinase 3 (Homo sapiens) (UniProt Q13188).
T2 sequence (whole entry): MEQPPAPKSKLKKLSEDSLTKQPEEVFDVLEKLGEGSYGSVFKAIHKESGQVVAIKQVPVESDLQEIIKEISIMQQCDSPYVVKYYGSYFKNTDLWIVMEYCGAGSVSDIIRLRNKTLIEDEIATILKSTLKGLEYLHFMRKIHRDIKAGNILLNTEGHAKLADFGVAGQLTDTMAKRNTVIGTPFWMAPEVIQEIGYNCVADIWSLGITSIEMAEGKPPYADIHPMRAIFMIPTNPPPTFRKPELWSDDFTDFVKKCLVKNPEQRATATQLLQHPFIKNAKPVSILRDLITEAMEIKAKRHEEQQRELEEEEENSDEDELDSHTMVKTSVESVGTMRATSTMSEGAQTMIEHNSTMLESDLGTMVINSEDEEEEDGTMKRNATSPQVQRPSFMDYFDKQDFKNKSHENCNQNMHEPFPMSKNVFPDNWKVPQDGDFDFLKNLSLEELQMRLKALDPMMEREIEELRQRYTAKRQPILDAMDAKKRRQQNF
As to conditions: at 1 µM.

Test [12] deals with T2, Serine/threonine-protein kinase 3 (Homo sapiens). As to conditions: at 10 µM.
Test [13] deals with Serine/threonine-protein kinase 24 (Homo sapiens) (UniProt Q9Y6E0). As to conditions: at 1 µM.
Sequence of Serine/threonine-protein kinase 24 (Homo sapiens) (Q9Y6E0 whole entry, looked up): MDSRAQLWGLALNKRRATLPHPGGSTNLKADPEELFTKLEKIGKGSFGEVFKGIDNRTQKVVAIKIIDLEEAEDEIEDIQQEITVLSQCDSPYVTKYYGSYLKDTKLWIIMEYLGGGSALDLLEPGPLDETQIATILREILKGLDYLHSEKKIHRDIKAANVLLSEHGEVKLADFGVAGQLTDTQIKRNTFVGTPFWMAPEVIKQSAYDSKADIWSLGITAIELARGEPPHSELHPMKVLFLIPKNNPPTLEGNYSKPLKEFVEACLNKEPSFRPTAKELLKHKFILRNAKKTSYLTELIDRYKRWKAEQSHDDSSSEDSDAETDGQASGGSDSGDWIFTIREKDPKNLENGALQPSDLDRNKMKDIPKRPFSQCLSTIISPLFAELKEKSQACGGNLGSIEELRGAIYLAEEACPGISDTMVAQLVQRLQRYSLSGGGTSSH
Test [14] has the same target. To be noted: at 10 µM.
Test [15] concerns the target T3, Tyrosine-protein kinase Mer (Homo sapiens) (UniProt Q12866).
T3 sequence (whole entry): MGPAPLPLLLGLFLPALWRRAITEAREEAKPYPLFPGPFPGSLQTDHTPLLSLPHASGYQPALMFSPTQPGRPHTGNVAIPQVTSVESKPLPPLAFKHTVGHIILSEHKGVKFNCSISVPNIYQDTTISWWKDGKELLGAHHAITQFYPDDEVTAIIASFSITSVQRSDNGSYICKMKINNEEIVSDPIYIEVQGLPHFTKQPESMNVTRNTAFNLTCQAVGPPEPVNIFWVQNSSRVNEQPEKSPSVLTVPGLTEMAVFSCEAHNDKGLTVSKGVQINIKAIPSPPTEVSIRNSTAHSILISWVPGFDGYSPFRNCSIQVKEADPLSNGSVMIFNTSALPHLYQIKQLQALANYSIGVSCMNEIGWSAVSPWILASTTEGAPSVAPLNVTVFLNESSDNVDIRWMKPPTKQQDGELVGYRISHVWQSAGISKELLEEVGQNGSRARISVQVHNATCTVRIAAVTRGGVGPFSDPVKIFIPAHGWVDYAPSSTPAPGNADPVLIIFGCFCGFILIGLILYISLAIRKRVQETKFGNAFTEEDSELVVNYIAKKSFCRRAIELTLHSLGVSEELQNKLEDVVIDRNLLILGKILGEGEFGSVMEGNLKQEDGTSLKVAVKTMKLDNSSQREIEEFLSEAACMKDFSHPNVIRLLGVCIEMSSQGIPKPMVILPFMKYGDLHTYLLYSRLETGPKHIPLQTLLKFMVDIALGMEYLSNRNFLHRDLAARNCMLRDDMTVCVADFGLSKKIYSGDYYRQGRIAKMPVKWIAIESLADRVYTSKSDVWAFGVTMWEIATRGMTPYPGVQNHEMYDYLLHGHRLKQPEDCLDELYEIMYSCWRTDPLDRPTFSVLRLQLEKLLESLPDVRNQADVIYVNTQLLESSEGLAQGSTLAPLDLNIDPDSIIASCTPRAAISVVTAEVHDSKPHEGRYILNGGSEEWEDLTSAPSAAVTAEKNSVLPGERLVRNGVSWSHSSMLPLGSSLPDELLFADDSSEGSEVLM
As to conditions: at 1 µM.

Test [16] has as its target T3, Tyrosine-protein kinase Mer (Homo sapiens). As to conditions: at 10 µM.
Test [17] has as its target Hepatocyte growth factor receptor (Homo sapiens) (UniProt P08581). To be noted: at 1 µM.
For test [18] the target is unchanged. To be noted: at 10 µM.
Test [19] concerns the target MAP kinase-interacting serine/threonine-protein kinase 2 (Homo sapiens) (UniProt Q9HBH9). To be noted: at 1 µM.
Test [20] shares this target. To be noted: at 10 µM.

Experimental findings from ChEMBL document CHEMBL2218924, “A broad activity screen in support of a chemogenomic map for kinase signalling research and drug discovery” (Biochem J, 2013) are described below.

Sequence of MAP kinase-interacting serine/threonine-protein kinase 2 (Homo sapiens) (Q9HBH9 whole entry, looked up): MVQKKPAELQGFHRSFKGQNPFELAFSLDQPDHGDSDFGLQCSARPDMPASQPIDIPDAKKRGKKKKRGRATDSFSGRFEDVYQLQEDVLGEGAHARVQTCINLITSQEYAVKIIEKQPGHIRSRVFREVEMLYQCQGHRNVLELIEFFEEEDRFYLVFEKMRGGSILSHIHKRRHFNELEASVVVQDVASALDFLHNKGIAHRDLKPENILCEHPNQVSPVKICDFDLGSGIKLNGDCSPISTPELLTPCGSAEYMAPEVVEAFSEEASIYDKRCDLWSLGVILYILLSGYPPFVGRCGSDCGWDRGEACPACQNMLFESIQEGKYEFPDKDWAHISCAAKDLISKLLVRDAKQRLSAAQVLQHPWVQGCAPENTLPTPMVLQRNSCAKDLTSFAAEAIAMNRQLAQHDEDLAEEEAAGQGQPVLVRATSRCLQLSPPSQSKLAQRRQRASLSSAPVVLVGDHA
Sequence of Ribosomal protein S6 kinase alpha-4 (Homo sapiens) (O75676 whole entry, looked up): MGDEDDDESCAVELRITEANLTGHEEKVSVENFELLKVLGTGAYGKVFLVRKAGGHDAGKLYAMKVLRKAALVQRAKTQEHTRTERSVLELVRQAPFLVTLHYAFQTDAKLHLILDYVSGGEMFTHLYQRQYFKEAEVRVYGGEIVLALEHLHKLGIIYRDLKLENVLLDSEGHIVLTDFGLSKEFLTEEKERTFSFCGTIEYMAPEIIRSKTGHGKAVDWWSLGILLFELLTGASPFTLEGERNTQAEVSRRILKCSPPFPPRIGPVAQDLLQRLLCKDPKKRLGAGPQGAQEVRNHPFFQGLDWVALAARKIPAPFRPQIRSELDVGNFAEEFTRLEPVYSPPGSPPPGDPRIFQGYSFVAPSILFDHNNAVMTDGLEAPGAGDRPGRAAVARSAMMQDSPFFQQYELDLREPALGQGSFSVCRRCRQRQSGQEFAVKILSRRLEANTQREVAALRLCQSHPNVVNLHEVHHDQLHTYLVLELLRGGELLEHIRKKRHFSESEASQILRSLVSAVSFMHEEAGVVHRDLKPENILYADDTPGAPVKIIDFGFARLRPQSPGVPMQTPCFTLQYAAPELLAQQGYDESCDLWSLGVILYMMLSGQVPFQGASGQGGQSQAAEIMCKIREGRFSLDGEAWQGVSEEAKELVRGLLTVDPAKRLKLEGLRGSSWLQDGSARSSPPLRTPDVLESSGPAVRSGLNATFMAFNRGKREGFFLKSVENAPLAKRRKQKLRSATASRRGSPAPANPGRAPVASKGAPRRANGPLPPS
Sequence of SRSF protein kinase 3 (Homo sapiens) (Q9UPE1 whole entry): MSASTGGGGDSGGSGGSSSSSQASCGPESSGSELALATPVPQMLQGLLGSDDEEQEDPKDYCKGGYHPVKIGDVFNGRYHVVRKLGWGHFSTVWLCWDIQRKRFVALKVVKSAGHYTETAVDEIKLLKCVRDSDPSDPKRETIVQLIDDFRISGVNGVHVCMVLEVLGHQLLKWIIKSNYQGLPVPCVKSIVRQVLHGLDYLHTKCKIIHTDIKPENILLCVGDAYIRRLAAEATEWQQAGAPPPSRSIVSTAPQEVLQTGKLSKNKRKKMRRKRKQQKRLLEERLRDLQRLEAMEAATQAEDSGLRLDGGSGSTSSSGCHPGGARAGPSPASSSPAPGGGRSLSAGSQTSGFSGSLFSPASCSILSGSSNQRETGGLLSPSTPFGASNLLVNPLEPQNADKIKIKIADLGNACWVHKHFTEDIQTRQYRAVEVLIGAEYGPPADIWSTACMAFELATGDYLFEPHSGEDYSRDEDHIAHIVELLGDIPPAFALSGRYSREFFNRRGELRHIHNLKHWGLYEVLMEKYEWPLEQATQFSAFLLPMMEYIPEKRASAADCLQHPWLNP
Sequence of Ribosomal protein S6 kinase alpha-5 (Homo sapiens) (O75582 whole entry, looked up): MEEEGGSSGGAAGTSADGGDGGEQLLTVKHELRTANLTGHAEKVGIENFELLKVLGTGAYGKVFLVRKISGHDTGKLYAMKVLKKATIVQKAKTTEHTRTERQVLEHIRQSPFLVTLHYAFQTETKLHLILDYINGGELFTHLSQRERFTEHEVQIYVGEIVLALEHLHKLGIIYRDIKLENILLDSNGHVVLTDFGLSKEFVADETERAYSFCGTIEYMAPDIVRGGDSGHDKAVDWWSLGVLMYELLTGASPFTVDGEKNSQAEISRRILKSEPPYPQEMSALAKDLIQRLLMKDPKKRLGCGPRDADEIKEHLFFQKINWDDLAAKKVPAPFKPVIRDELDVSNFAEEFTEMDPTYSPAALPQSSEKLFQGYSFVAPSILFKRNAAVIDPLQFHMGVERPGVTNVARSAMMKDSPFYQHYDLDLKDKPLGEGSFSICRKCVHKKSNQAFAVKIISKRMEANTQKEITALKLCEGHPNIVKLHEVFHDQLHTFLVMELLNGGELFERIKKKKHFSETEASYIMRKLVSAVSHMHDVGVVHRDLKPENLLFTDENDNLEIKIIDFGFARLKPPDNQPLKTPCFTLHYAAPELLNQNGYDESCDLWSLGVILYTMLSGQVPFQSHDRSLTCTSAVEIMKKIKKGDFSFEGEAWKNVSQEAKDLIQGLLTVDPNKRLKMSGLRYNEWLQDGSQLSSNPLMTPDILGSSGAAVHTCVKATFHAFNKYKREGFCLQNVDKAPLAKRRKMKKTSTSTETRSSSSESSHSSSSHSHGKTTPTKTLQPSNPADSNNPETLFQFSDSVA
Sequence of Serine/threonine-protein kinase MRCK beta (Homo sapiens) (Q9Y5S2 whole entry): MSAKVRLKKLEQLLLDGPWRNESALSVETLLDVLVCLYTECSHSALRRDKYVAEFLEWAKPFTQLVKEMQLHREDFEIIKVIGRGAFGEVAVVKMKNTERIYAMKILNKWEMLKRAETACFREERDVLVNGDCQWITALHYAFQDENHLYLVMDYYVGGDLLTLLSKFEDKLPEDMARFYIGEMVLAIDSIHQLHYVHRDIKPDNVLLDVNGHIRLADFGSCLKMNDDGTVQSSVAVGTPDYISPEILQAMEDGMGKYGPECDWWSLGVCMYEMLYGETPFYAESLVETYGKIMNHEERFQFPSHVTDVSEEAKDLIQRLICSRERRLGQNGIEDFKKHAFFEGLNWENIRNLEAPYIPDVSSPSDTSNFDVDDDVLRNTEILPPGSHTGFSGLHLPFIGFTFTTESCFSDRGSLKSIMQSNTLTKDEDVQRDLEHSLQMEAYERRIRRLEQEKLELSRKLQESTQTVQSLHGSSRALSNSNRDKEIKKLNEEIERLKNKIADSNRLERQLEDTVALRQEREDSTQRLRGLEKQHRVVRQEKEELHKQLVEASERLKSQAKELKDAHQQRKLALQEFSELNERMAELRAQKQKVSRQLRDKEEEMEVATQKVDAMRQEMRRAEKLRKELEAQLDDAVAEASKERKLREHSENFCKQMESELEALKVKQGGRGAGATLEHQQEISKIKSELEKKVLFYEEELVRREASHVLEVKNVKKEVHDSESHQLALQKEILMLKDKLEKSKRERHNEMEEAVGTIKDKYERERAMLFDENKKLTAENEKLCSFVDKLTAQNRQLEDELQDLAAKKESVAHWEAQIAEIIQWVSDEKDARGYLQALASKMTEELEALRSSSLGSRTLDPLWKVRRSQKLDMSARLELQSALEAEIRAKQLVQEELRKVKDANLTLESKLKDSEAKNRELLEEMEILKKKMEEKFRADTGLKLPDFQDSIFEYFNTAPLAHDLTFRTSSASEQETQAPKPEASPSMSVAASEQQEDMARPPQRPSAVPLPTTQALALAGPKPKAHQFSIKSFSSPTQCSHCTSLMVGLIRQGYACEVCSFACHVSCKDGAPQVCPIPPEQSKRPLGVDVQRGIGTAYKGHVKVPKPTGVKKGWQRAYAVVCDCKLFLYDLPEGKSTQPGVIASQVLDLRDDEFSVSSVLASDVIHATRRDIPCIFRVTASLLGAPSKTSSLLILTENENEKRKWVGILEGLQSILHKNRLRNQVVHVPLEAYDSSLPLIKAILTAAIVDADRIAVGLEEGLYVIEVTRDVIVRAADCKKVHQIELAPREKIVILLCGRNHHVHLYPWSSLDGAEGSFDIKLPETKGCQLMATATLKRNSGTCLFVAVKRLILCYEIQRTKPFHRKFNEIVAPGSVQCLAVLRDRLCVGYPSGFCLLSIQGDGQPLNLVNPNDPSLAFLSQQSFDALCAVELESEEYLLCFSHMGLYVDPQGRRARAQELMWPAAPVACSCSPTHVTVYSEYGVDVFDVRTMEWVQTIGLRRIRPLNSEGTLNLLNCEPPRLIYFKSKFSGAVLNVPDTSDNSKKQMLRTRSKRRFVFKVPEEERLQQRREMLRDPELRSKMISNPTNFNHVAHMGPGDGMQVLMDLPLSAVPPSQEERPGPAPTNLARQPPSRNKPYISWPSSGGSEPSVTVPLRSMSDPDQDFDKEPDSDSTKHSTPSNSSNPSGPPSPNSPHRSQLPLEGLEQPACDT

Turning to `O=C1NC(=O)/C(=C\c2ccc3nccnc3c2)S1`, the residual activity in test [1] worked out at 93%; in test [2], 53%; in test [3], 123%; in test [4], 90%; in test [5], 89%; in [6] it was 68%. Also, the residual activity amounted to 94% in [7]; 69% in test [8]; 94% in test [9]; 101% in [10]; 96% in test [11]; 100% in [12]. The residual activity in test [13] was 57%; in test [14] it was 55%; in test [15], 111%; in test [16] it was 60%; in test [17], 98%; in test [18], 94%. Besides, the figures for the residual activity in test [19] and in [20] were 76% and 28%, respectively.
On to `COc1ccc(OC)c2c(=S)c3ccccc3[nH]c12`, for which the residual activity came out at 88% in test [1]; 95% in [2]; 93% in test [3]; 122% in test [4]; 100% in [5]; 89% in [6]. The residual activity in test [7] is 103%; in test [8], 79%; in test [9], 74%; in test [10], 99%; in test [11], 96%; in test [12], 93%. Besides, the residual activity in test [13] is 80%; in test [14], 85%; in test [15] it was 99%; in test [16] it was 85%; in [17], 118%; in [18], 119%. For the same molecule, the residual activity in [19] came out at 97%; in test [20], 77%.
In the case of `CC(=O)c1ccc(N2CCOCC2)cc1O`, the residual activity in test [1] stood at 100%; in test [2] it was 83%; in [3] it was 133%; in test [4], 108%; in test [5] it was 92%; in [8], 88%. Besides, the residual activity in [9] came to 85%; in test [10], 96%; in [13], 70%; in test [14], 71%; in test [19] it was 105%; in [20], 96%.
Consider `COc1ccc(CNc2nc(N(CCO)CCO)nc3c2ncn3C(C)C)cc1`, for which the residual activity in test [1] is 88%; in [2], 83%; in test [3] it was 92%; in test [4] it was 96%; in test [5], 88%; in test [6] it was 82%. Moreover, the residual activity in [7] came out at 105%; in test [8], 84%; in test [9] it was 74%; in test [10], 112%; in [11], 107%; in test [12], 104%. Further, the residual activity in [13] came out at 65%; in [14] it was 60%; in [15], 90%; in [16], 60%; in [17], 122%; in test [18], 85%. For the same molecule, the results for the residual activity in [19] and in [20] were 99% and 100%, respectively.
For the molecule `COc1cc2ncnc(N3CCN(C(=O)Nc4ccc(Oc5ccccc5)cc4)CC3)c2cc1OC`, the residual activity was determined as 83% in test [1]; 87% in test [2]; 113% in test [3]; 104% in test [4]; 93% in test [5]; 123% in test [6]. The residual activity in test [7] stood at 109%; in [8], 79%; in [9] it was 85%; in [10], 88%; in [11], 98%; in test [12], 86%. Besides, the residual activity in test [13] turned out to be 98%; in [14] it was 117%; in test [15], 97%; in test [16] it was 60%; in test [17], 114%; in test [19], 92%. Also, the residual activity in [20] is 64%.
Turning to `COc1ccc(S(=O)(=O)N(CCO)c2ccccc2CN(C)C/C=C/c2ccc(Cl)cc2)cc1`, the residual activity in test [1] was found to be 98%; in test [2], 78%; in test [3] it was 115%; in test [4], 114%; in [5] it was 96%; in [6] it was 85%. Also, the residual activity was 102% in test [7]; 104% in test [8]; 107% in test [9]; 90% in test [10]; 99% in test [11]; 78% in test [12]. In addition, the residual activity was determined as 78% in test [13]; 69% in test [14]; 93% in [15]; 83% in test [16]; 113% in test [17]; 120% in test [18]. Besides, the values for the residual activity in [19] and in [20] were 106% and 96%, respectively.
With `COc1cc2ncnc(Nc3ccc(Oc4ccccc4)cc3)c2cc1OC`, the residual activity in test [1] is 99%; in test [2] it was 114%; in [3] it was 137%; in test [4] it was 129%; in [5], 89%; in [6], 135%. In addition, the residual activity in test [7] is 105%; in test [8] it was 81%; in test [9], 99%; in [10], 93%; in test [11], 96%; in [12], 80%. For the same molecule, the residual activity in [13] was found to be 111%; in test [14] it was 124%; in test [15], 53%; in test [16], 38%; in test [19], 52%; in test [20], 16%.
On to `c1ccc(-c2n[nH]cc2-c2ccnc3ccccc23)nc1`, for which the residual activity turned out to be 96% in [1]; 87% in test [2]; 89% in test [5]; 108% in test [6]; 109% in [7]; 94% in test [8]. The residual activity in test [11] was 88%; in test [12], 88%; in test [13] it was 66%; in test [14], 65%; in test [15], 98%; in test [16], 85%. Besides, the residual activity in test [17] is 108%; in test [18], 90%; in [19], 109%; in test [20], 98%.

Broadly, the residual activity is the signal under treatment as a percentage of the control signal.
